Data taken from paper PMC8769072, “Proteome‐scale mapping of binding sites in the unstructured regions of the human proteome” (Molecular Systems Biology, 2022).

Biological target: CRK 124-198, P46108
Sequence (P46108 124-198): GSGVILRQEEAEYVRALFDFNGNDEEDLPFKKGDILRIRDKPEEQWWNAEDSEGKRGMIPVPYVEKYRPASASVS

Selected by phage display, active:
VELAPILPAKKQGGRP [NPM3, O75607] confidence 4
SMELLPPELPPRIPIE [SH2B1, Q9NRF2] confidence 4
APPLPPREPPSKAAQE [ZNF516, Q92618] confidence 2
VQDIQPALPTKGEVLL [IVL, P07476] confidence 4
NTQPPLPFKEAHVSGH [ZNF804A, Q7Z570] confidence 4
SQEALPPKKRDLPVTS [ATXN1L, P0C7T5] confidence 3
GVPALPVKNLNGTGPV [DTX1, Q86Y01] confidence 3
ESVAYHAQNNPPVPPK [ADNP, Q9H2P0] confidence 2
PSAPQLPPRDSPRALM [PPARGC1B, Q86YN6] confidence 2
IEAKDLPAKKKYLAEL [DAB2IP, Q5VWQ8] confidence 2
PPVPPKSEAVREEARL [GAREM1, Q9H706] confidence 4
KEPPAKVPEVPKKIVV [TTN, Q8WZ42] confidence 3
PPPLPPKPRISSYPED [MAP4K5, Q9Y4K4] confidence 2
NVLNESPVQLPPLPPR [SCIMP, Q6UWF3] confidence 3
PTPVLMNQPPQIAPKR [EIF4G1, Q04637] confidence 3
PQLLPKTSPQSAPPSS [FAM205A, Q6ZU69] confidence 4
PPLPEKFVVKGVVDRF [SNX30, Q5VWJ9] confidence 3
SSALAATLPTLPAKVY [NCF4, Q15080] confidence 2
NDNSEYVPMLPGKFLG [IRS4, O14654] confidence 3
MLGPAIPPKATPEPAI [C6orf132, Q5T0Z8] confidence 3
PRPPELPQKRLKTLDA [WDR83, Q9BRX9] confidence 4
APSLPGKGSGASVALM [ZNF469, Q96JG9] confidence 3
LSETVTKPPLPQKNTA [NSUN7, Q8NE18] confidence 3
ADLPPKLQKMAGGAAR [KCNJ3, P48549] confidence 4
TNLPDVPNKSAPSPTS [ZNF462, Q96JM2] confidence 2
NLPPPLPPKKYAITSV [USP53, Q70EK8] confidence 2
ELWKVPLPPKNITAPS [TNRC6A, Q8NDV7] confidence 3
LSIPVTSEPPALPPKP [DOCK4, Q8N1I0] confidence 2
PLPPPKEVINGNIKTV [EIF3G, O75821] confidence 3
PALPSKLLSSGSAKAD [IL17RD, Q8NFM7] confidence 3
NSTSRPTLPVKSLAQR [SZRD1, Q7Z422] confidence 2
IPASPGQAAPLLPKKG [NUAK2, Q9H093] confidence 2
FPPLPEKAAALESAQE [HDLBP, Q00341] confidence 3
ELPVSPEIPPRKSQYL [IL31RA, Q8NI17] confidence 2
LKAIPASSSAPPLPPK [FAM110B, Q8TC76] confidence 4
SSSPQLPPKPSIDLTV [CTTNBP2, Q8WZ74] confidence 2
TPPPPSMPHKERYFDR [ADD3, Q9UEY8] confidence 2
LMDISPFLPEKGLPST [MTCL1, Q9Y4B5] confidence 3
SSSAHLPPKDRPVTVF [MYO9A, B2RTY4] confidence 2
PTLPPKGLAGPPASPG [KIAA1522, Q9P206] confidence 3
GPRLPPRQPTVASPAE [SATB1, Q01826] confidence 2
TQPPPHLPTKLVIRHG [BICRA, Q9NZM4] confidence 3
QVPSLPLKDSQELTAS [ZKSCAN5, Q9Y2L8] confidence 4

Biological target: CLTC 1-364, Q00610
Sequence (Q00610 1-364): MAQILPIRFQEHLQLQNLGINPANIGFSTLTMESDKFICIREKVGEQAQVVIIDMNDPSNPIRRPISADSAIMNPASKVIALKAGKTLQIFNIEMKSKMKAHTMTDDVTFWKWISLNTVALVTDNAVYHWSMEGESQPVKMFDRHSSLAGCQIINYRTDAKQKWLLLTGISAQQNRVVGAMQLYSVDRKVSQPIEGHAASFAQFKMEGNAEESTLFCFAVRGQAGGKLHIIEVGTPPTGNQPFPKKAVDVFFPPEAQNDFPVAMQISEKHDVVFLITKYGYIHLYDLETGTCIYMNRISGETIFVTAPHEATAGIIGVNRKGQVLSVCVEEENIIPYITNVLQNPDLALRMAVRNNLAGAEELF

Selected by phage display, active:
DLLSGDLIFLGSDSHP [GJB5, O95377] confidence 3
SADLIQFEERPQEPSE [MARF1, Q9Y4F3] confidence 3
VGSLIDFGPEAPTSSP [KIAA0513, O60268] confidence 3
GQVQVADLLGINGTGE [CCDC141, Q6ZP82] confidence 2
ANTLPVSGNLIDLYGN [MITF, O75030] confidence 3
EHNLITWTDGPPPVQF [MAU2, Q9Y6X3] confidence 4
PVSSLAEPDLINFMDF [DENND4C, Q5VZ89] confidence 2
GLLLMEEEGHSDLISF [TMEM94, Q12767] confidence 4
SLISWDEPGVDFYSKP [PIK3C2B, O00750] confidence 4
LPLIDFADTPEAHVAV [GTSE1, Q9NYZ3] confidence 3

Biological target: CEP55 160-217, Q53EZ4
Sequence (Q53EZ4 160-217): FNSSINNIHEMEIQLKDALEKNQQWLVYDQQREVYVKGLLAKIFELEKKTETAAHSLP

Selected by phage display, active:
MAVGPPDAPVGGPLTF [INO80E, Q8NBZ0] confidence 2
PPSADYSTPPHRTVPE [BAHD1, Q8TBE0] confidence 3
WSYLMHFLFDHSNLGS [OR52I1, Q8NGK6] confidence 2
PQSPPASMYGSTGSLL [PSD, A5PKW4] confidence 2
DAKAPPTAAYAGAAPA [CEBPB, P17676] confidence 4
AREPPADVWTPPARAS [TRIM25, Q14258] confidence 2
PPAAVYYAPAGPTSAQ [AKNA, Q7Z591] confidence 3
PPFTDYRQPPLDYRQP [MAGI2, Q86UL8] confidence 3
SNWSPLGPPSSPYGAA [MAML3, Q96JK9] confidence 2
